Screens as filed in PubChem BioAssay.
The list is not random: actives were taken first. Their share in the collection is about 2.4%.
SENP7 inh: blocks the human protease SENP7 | Q9BQF6 | recombinant SENP7, Z-RLRGG-aminoluciferin luminescence, 40 min | inhibition, % at 5 µM | hit rate 1.5% among 330,000 | AID 434973;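 active = inhibition above about 50% at the single test dose, limit read from the data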;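 also: plate controls were DMSO with enzyme for no effect and no enzyme buffer wells for full effect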
SENP6 inh: SENP6 protease inhibition. Recombinant SENP6 catalytic domain, aminoluciferin luminescence. hit rate 1.8% among 330,000. inhibition, % at 10 µM. Q9GZR1. AID 2599;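 active = inhibition above about 50% at the single tested dose, limit read from the data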;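 also: plate controls were DMSO wells with enzyme for no effect and DMSO wells lacking enzyme for full effect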
Target sequence (Q9GZR1 628-1112 limits assumed): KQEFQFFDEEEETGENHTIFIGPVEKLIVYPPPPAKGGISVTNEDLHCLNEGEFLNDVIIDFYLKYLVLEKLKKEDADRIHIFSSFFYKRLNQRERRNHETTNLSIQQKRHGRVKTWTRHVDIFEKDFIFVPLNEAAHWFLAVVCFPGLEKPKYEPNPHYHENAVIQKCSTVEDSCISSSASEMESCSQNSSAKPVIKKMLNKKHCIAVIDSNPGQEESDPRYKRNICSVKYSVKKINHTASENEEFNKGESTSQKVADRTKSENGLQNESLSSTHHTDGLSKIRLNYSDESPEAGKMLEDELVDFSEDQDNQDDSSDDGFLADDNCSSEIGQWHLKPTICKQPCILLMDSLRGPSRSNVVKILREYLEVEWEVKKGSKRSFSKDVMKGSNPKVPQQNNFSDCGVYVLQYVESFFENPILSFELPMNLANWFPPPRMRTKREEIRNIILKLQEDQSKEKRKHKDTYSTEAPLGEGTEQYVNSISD
SENP8 block-1: SENP8 protease inhibition; hit rate 1.2% among 330,000; purified SENP8, Z-RLRGG-aminoluciferin cleavage, luminescence; inhibition, % at 10 µM; in the data active = inhibition above about 50%
SENP8 block-2: inhibitors of human SENP8 protease | Q96LD8 | recombinant SENP8, Nedd8 substrate fluorescence | inhibition, % at 20 µM | hit rate 0.64% among 360,000 | AID 602440; in the data active = inhibition mostly above about 40%, no sharp cut-off; inactive = mostly below about 27%
Platelet DG rel: modulates dense granule release in human platelets; human platelet-rich plasma, SFLLRN dense granule ATP release, luminescence; inhibition, %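 (compounds screened at 7.5 µM in platelet-rich plasma)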; hit rate 0.22% among 300,000;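 active = mean replicate score, as percent of positive control, at or above 50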
SENP8 conf: human SENP8 inhibition, confirmed. shares compounds with SENP7 inh. Recombinant SENP8, Z-RLRGG-aminoluciferin luminescence, 60 min. inhibition, % at 12.5 µM. hit rate 40% among 6,200. AID 488912;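 active = mean inhibition across replicates above about 50%, limit read from the data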
SENP6 confirm: human SENP6 inhibition, confirmed; shares compounds with SENP7 inh; recombinant SENP6, Z-RLRGG-aminoluciferin luminescence; inhibition, % at 12.5 µM; hit rate 58% among 6,200; AID 488915
SENP7 conf: human SENP7 inhibition, confirmed; shares compounds with SENP7 inh; recombinant SENP7, Z-RLRGG-aminoluciferin luminescence, 40 min; inhibition, % at 12.5 µM; hit rate 69% among 6,200; AID 488917
Casp3 SENP sel: inhibits human caspase-3 in SENP selectivity test; purified caspase-3, Z-DEVD-aminoluciferin luminescence, 60 min; shares compounds with SENP7 inh; inhibition, % at 12.5 µM; hit rate 60% among 6,200;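 active = mean inhibition above about 50%, limit read from the data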;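 also: plate controls were enzyme with DMSO for no effect and wells without caspase-3 for full effect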
Luc interf: counter-screen for SENP inhibitors: luminescence interference; shares compounds with SENP7 inh; Pre-incubated SENP8/Z-RLRGG-aminoluciferin, luciferase luminescence interference; inhibition, % at 12.5 µM; hit rate 39% among 6,200;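 active = mean inhibition above about 50% when retested at one dose, limit read from the data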;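 also: plate controls were DMSO wells with completed reaction for no effect and substrate without enzyme for full effect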
* hit, by the source's call.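 The calls were made as follows, unless noted: active = mean inhibition above about 50% in the one-dose retest (limit read from the data); inactive = the rest.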

Screening CC(=O)c1cccc(NC(=O)c2cc(C(C)C)on2)c1 returned SENP7 inh -2, SENP6 inh 17, SENP8 block-1 -4, SENP8 block-2 20 and Platelet DG rel 5.
CCCCc1nc2cc(C(=O)NC3CCOC(C)(C)C3)ccc2o1 (configuration not stated) was read as SENP7 inh 80*, SENP6 inh -12, SENP8 block-1 -12, SENP8 block-2 13, Platelet DG rel -2, SENP8 conf -14, SENP6 confirm -9, SENP7 conf -11, Casp3 SENP sel -4 and Luc interf -11.
Screening Oc1ccccc1-c1cc(-c2ccc3c(c2)OCCO3)n[nH]1 returned SENP7 inh 1, SENP6 inh 97*, SENP8 block-1 95*, SENP8 block-2 12, Platelet DG rel 37, SENP8 conf 97*, SENP6 confirm 99*, SENP7 conf 103*, Casp3 SENP sel 92* and Luc interf 68*.
For N/C(=N\OC(=O)c1ccc(Cl)c(Cl)c1)c1ccccn1 the results were SENP7 inh 95*, SENP6 inh 85*, SENP8 block-1 68*, SENP8 block-2 4, Platelet DG rel 12, SENP8 conf 36, SENP6 confirm 47, SENP7 conf 65*, Casp3 SENP sel 82* and Luc interf 59*.
CCN(CC)C(=O)Cn1cc(C(=O)C(=O)Nc2ccc3c(c2)OCCO3)c2ccccc21 was read as SENP7 inh -14, SENP6 inh -16, SENP8 block-1 -15, SENP8 block-2 7 and Platelet DG rel 4.
`NC(=O)NC(Cc1ccccc1)C(=O)NCCCSc1ccccc1` (configuration not stated) gave SENP7 inh -3, SENP6 inh -32, SENP8 block-1 -1, SENP8 block-2 13 and Platelet DG rel 12.
Screening Cc1ccc(S(=O)(=O)c2n[nH]n3c2nc(=O)c2ccccc23)cc1 returned SENP7 inh 8, SENP6 inh -14, SENP8 block-1 1, SENP8 block-2 -237 and Platelet DG rel -8.
Cc1ccc(Cl)cc1Nc1nc(-c2sc(NC(=O)c3ccco3)nc2C)cs1 was read as SENP7 inh 3, SENP6 inh -4, SENP8 block-1 -4, SENP8 block-2 -136 and Platelet DG rel 9.
Cc1ccc(C(=O)Nc2scc(-c3ccccc3)c2C(=O)O)cc1 was read as SENP7 inh 70*, SENP6 inh 94*, SENP8 block-1 93*, SENP8 block-2 -153, Platelet DG rel -8, SENP8 conf 7, SENP6 confirm 97*, SENP7 conf 102*, Casp3 SENP sel 95* and Luc interf 95*.
`O=C(CNC(=O)c1cccs1)Nc1ccc(N2CCOCC2)cc1` gave SENP7 inh 6, SENP6 inh 0, SENP8 block-1 2 and SENP8 block-2 11.
`COc1ccc(CCC(=O)N2CCCC(Nc3ccc(C)c(C)c3)C2)cc1OC` (configuration not stated) gave SENP7 inh 0, SENP6 inh -10, SENP8 block-1 5, SENP8 block-2 6 and Platelet DG rel -5.
`CCOC(=O)N1CCN(C(=O)Nc2ccc3oc(C)nc3c2)CC1` gave SENP7 inh 0, SENP6 inh 17, SENP8 block-1 -3, SENP8 block-2 37 and Platelet DG rel -11.
Screening COc1cccc(C(=O)Nc2nnc(SCC(=O)Nc3ccc(NC(C)=O)cc3)s2)c1 returned SENP7 inh 49, SENP6 inh 70*, SENP8 block-1 55*, SENP8 block-2 -30, Platelet DG rel 4, SENP8 conf 32, SENP6 confirm 61*, SENP7 conf 86*, Casp3 SENP sel 67* and Luc interf 12.
`Cc1ccnc(NC(=O)c2ccc(Cl)s2)c1` gave SENP7 inh 72*, SENP6 inh 76*, SENP8 block-1 67*, SENP8 block-2 6, Platelet DG rel -6, SENP8 conf 76*, SENP6 confirm 75*, SENP7 conf 93*, Casp3 SENP sel 86* and Luc interf 77*.
Screening CC(=O)c1ccc(N=Nc2ccc(N)cc2)cc1 returned SENP7 inh 78*, SENP6 inh 75*, SENP8 block-1 49, SENP8 block-2 46*, Platelet DG rel 16, SENP8 conf 60*, SENP6 confirm 62*, SENP7 conf 88*, Casp3 SENP sel 62* and Luc interf 12.
Screening O=C(O)C(=O)Nc1nc(-c2ccc3c(c2)OCCO3)cs1 returned SENP7 inh 24, SENP6 inh 73*, SENP8 block-1 44, SENP8 block-2 -23, Platelet DG rel 21, SENP8 conf 67*, SENP6 confirm 66*, SENP7 conf 89*, Casp3 SENP sel 88* and Luc interf 76*.
Cc1ccc(Nc2ccccc2)cc1 was read as SENP7 inh 3, SENP6 inh -19, SENP8 block-1 -5, SENP8 block-2 18 and Platelet DG rel -6.
For Cc1nnc(Sc2cc(NCCO)c([N+](=O)[O-])c3nonc23)s1 the results were SENP8 block-2 33 and Platelet DG rel 2.
For CCOC(=O)c1c(N)sc(C(=O)Nc2ccccc2)c1C the results were SENP7 inh 85*, SENP6 inh 84*, SENP8 block-1 73*, SENP8 block-2 -29, Platelet DG rel 43, SENP8 conf -23, SENP6 confirm 81*, SENP7 conf 97*, Casp3 SENP sel 84* and Luc interf 83*.
`c1cncc(-c2nnc(-c3ccco3)o2)c1` gave SENP7 inh 3, SENP6 inh -8, SENP8 block-1 1, SENP8 block-2 -129 and Platelet DG rel 10.
`c1ccc(-c2ccc(-c3ccccn3)s2)nc1` gave SENP7 inh 84*, SENP6 inh 83*, SENP8 block-1 76*, SENP8 block-2 -418, Platelet DG rel 16, SENP8 conf 75*, SENP6 confirm 81*, SENP7 conf 97*, Casp3 SENP sel 86* and Luc interf 21.
For O=C(CSc1nnc(-c2ccco2)c(-c2ccco2)n1)c1ccccc1 the results were SENP7 inh -5, SENP6 inh -4, SENP8 block-1 -6, SENP8 block-2 5 and Platelet DG rel -1.
`Cc1ccc(O)c(C2=Nc3ccccc3C2(C)C)c1` gave SENP7 inh 56*, SENP6 inh 71*, SENP8 block-1 49, SENP8 block-2 22, Platelet DG rel 3, SENP8 conf 21, SENP6 confirm 64*, SENP7 conf 89*, Casp3 SENP sel 33 and Luc interf 28.
For CCCCCNC(=O)C(c1ccnc2ccccc12)n1c(=O)c(-c2cc3ccccc3[nH]2)nc2ccccc21 (configuration not stated) the results were SENP8 block-2 -418.
